Sampled rows, rich in hits. Any-hit rate of the full collection: about 6.1%.
ALOX15 inhib: 15-hLO (ALOX15) enzyme inhibition; P16050; purified 15hLO-1, xylenol orange hydroperoxide absorbance; Potency, µM (doses to about 57.1 µM), for inactives: at the top dose activity change, negative = inhibition, most hits filed as inhibitors; hit rate 1.4% among 74,000; note: nearly all actives have a fitted effect of over 55% in size
Target sequence (P16050 whole entry, looked up): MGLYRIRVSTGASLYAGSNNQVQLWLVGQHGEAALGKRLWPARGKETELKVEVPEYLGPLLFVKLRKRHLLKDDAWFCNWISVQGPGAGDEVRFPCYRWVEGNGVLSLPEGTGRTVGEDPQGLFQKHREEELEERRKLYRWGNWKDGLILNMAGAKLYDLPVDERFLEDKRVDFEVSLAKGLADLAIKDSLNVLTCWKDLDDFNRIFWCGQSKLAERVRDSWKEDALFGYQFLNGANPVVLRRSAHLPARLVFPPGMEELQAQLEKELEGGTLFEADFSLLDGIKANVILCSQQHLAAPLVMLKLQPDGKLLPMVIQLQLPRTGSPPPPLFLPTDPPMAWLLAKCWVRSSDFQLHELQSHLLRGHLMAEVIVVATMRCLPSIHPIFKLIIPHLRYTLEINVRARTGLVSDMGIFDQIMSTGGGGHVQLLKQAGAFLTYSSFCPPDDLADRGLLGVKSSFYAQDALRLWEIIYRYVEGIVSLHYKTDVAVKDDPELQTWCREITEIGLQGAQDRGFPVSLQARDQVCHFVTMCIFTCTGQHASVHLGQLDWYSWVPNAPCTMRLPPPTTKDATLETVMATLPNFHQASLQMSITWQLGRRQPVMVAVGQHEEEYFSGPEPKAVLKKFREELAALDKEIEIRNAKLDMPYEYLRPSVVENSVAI
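Compounds were preincubated 15 min at room temperature with 40 nM purified human enzyme (25 mM Hepes pH 7.5, 0.01% Triton X-100); 50 uM arachidonic acid reacted 6 min. Fe-xylenol orange detection, 30 min, absorbance ratio 573/405 nm.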
FLuc inh: blocks Photinus pyralis firefly luciferase activity. AID 411. Potency, µM (doses to about 57.1 µM), inactives show at the top dose activity change, negative = inhibition, usual class: inhibitors. hit rate 2.2% among 72,000. purified firefly luciferase, luminescence, 8 min. P08659; note: nearly all actives have a fitted effect of over 40% in size
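Compounds were tested as concentration series (qHTS) against purified P. pyralis luciferase with luciferin and 10 uM ATP in 50 mM imidazole pH 7.2, 50 mM KCl, 7 mM MgCl2, 0.01% Tween 20, 0.05% BSA. Luminescence was read after 8 min at ambient temperature.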
Bst PK mod: modulators of Bacillus stearothermophilus pyruvate kinase; Potency, µM; hit rate 1.2% among 51,000; purified pyruvate kinase, luminescence ATP production; ribose 5-phosphate activator present at AC10; in the data active = potency below about 11 µM; inconclusive = mostly about 12 µM to 25 µM;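 the screen sought inhibitors and activators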;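 note: scaled between full activation by ribose 5 phosphate and full inhibition by luteolin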
ERK AVP block: blocks ERK signaling stimulated by vasopressin | Potency, µM (top dose mostly 57.5 µM), without a hit: top-dose activity, negative = inhibition, hits mostly inhibitors | HEK293-V1b, vasopressin-stimulated pERK AlphaScreen | hit rate 0.99% among 72,000 | AID 995; note: nearly all actives have a fitted effect of over 55% in size
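Overnight-seeded V1b-HEK293 cells in 1% FBS got compound, then vasopressin (25 nM final, 5 min, 37C), then lysis buffer. AlphaScreen detection of phospho-ERK; activity normalized to basal and full-stimulation controls.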
Tau fil binding: binders of human tau filaments | recombinant tau filaments, thioflavin S fluorescence, 15 h; filaments grown with octadecylsulfate alongside compound | Potency, µM (top dose mostly 57.1 µM), inactives show at the top dose activity change, negative = inhibition | hit rate 2% among 71,000 | AID 596;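 note: actives lower thioflavin S fluorescence by blocking filaments or displacing dye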
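Assay mix: 1 uM His-tagged tau, 30 uM sodium octadecylsulfate, thioflavine S dye in HEPES/NaCl/DTT buffer. Compound is added prior to the inducer. Fluorescence after 15 h at 37 C.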
Hsp90 Hop PPI: changes Hsp90-Hop TPR2A binding signal, up or down; AlphaScreen TPR2A-His6 binding biotin-Hsp90 C-terminal peptide; Potency, µM (series often up to 57 µM), for the others: at the highest dose activity change, negative = inhibition; hit rate 0.44% among 71,000; AID 595; active = well fitted curve in either direction with a large enough effect; inconclusive = small, poorly fitted or top-dose-only effect, or another doubt
Numbers without * were called inactive; i = inactive; ? = inconclusive; . = no result shown; ! = repeats disagree; [ ] = remark or other dose. Unless noted, calls come from the whole dose curve; as a rule, active = well fitted curve in the direction sought with a large enough effect; inconclusive = small, poorly fitted or top-dose-only effect, or another doubt; inactive = no such curve, though single readings can be large; an effect the other way counts as inactive or inconclusive. Unless noted, % is set by controls: 0 for no effect and ±100 for the full control effect; potency is the fitted concentration of half-maximal effect.

SMILES | ALOX15 inhib | FLuc inh | Bst PK mod | ERK AVP block | Tau fil binding | Hsp90 Hop PPI
COc1ccc2[nH]cc(CCNc3nc(-c4ccoc4)nc4ccccc34)c2c1 | -6% | 0%[2.29 µM] | . | ? | 4µM* | -12%
N#C/C(=C\c1c(N2CCC(C(N)=O)CC2)nc2ccccn2c1=O)S(=O)(=O)c1ccccc1 | . | 2%[25.5 µM] | >26 | . | . | .
COC(=O)[C@@H]1C(O)[C@@H](C(=O)OC)[C@H](C)N(C)[C@@H]1C (stereo not given in full) | 1%[11.4 µM] | 1%[11.4 µM] | . | -6%[11.5 µM] | 9%[11.4 µM] | 0%[11 µM]
CC(=O)OC1C[C@]2(C)C(C(C)=O)CCC2C2CCC3=CC(=O)CC[C@@]3(C)C12 (stereo not given in full) | -3% | . | . | -11% | . | .
CC(C)NC(=O)N1CC[C@@]2(CCCN(C(=O)c3csnn3)C2)C1 | 8% | 2%[11.4 µM] | . | 5% | 2% | 3%
C#C[C@@]1(O)CC[C@@H]2[C@@H]3CCC4=CC(=O)CC[C@@H]4[C@H]3CC[C@]21C | 0%[25.6 µM] | 2%[25.5 µM] | . | -10%[25.7 µM] | 3%[25.6 µM] | -1%[26 µM]
O=c1cc(N=Nc2ccc(O)cc2)[nH]c(=O)[nH]1 | 2%[11.4 µM] | -16%[11.4 µM] | . | -16%[11.5 µM] | -3%[11.4 µM] | -3%[11 µM]
O=C(Nc1ccc2nc(-c3ccco3)c(-c3ccco3)nc2c1)N1CCCCCC1 | 5µM* | -14% | >57 | ? | 1.3µM* | ?
Cc1cc(C(=O)CSc2nnc(-c3cccs3)o2)c(C)n1-c1ccccc1 | 20µM* | -11% | >11 | 10% | 12% | -3%
O=C(O)c1ccccc1Cl | -9% | . | . | -24% | 9% | -3%
Cc1ccc(-n2c(SCn3nnc4ccccc4c3=O)nnc2-c2cccnc2)c(C)c1 | -14% | -2% | >57 | 20% | 16µM* | -12%
O=C1C(c2ccncc2)=C(O)c2ccccc21 | -18% | 13µM* | ? | 9% | ? | -12%
N#Cc1ccsc1NC(=O)CSc1ncnc2ccccc12 | -3% | 2% | >57 | -6% | 20µM* | -7%
S=c1[nH]nc(COc2ccc(Cl)cc2)o1 | 2% | 0% | 3.9* | -17% | 2% | -1%
C/C(=N\O)c1ccc(N2C(=O)C3CC=C(Cl)CC3C2=O)cc1 (stereo not given) | 2%[11.4 µM] | -18% | . | -24% | 3.2µM* | -8%[11 µM]
CO[C@H]1COC(=O)CCC[C@H](C)[C@H](OC)COC(=O)C/C=C\[C@@H]1C | 2%[11.4 µM] | 1%[11.4 µM] | . | 7%[11.5 µM] | . | .
CCCN[C@@H](C)C(=O)Nc1ccccc1C | 6%[25.6 µM] | 3%[25.5 µM] | . | 2%[25.7 µM] | 0%[25.6 µM] | -1%[26 µM]
COc1ccccc1-c1nc(N(C)C)c2ccccc2n1 | ? | 0%[2.29 µM] | . | -5% | 16µM* | -9%
CN(C)c1ccc(-c2cncnc2Nc2ccc(F)cc2)cc1 | 2.5µM* | -3%[2.29 µM] | . | ? | -10% | -17%
Nc1ccc(-c2cnc(-c3ccc(N)cc3)nc2)cc1 | 2% | 13µM* | ? | -7% | -7% | 2%
CCOC(=O)CSc1nc2cc(OCC)ccc2cc1C#N | -6% | -2% | >57 | 9% | 10% | 24%
N#Cc1cccc(NC(=O)N2CCCC3(CCN(C(=O)c4cc(C(F)(F)F)cc(C(F)(F)F)c4)CC3)C2)c1 | -4% | -1%[11.4 µM] | . | -14% | -2% | 2%
COc1ccc2[nH]cc(CCNc3ccnc(-c4cccc(NS(C)(=O)=O)c4)n3)c2c1 | 20µM* | 0%[2.29 µM] | . | 13µM* | -13% | -17%
C=CCn1c(N)c(-c2nc3ccccc3n2C)sc1=S | -8% | -1% | >57 | ? | 16µM* | -8%
COc1ccc2nc(N3CCCC3)[nH]c2c1 | 13% | -5% | >11 | -5% | 8% | -2%
OC1CCC2Cc3ccccc3N=C12 (stereo not given) | 0%[25.6 µM] | . | . | -1% | . | .
O=C(Nc1nc(-c2ccc(Cl)s2)cs1)c1ccncc1 | -1% | -2% | >57 | ? | 25µM* | -2%
COc1c(O)cccc1O | 2% | . | . | 5% | . | .
Cc1c(O)ccc2c3c(c(=O)oc12)CCCC3 | -11% | -1% | ? | 16µM* | 35% | -2%
